Measurements published in PubChem BioAssay.
Calls of active or inactive are those of the source.

Legend:
[1] = test system: Plasmodium falciparum Sir2 (PF13_0152, Sir2A); experiment: Plasmodium falciparum Sir2A binding compounds – biochemical, small-molecule microarray, 635 nm fluorescence, primary screen (AID 1098); conditions: fluorescence 635 nm, higher = more signal;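 further: score merges spot fluorescence intensity with its signal-to-noise ratio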
[2] = probe aDKK1 binding to arrayed compounds – biochemical, biotinylated probe, 635/667 nm fluorescence, primary screen (AID 1099); conditions: small-molecule microarray, higher = more signal;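 further: score merges 667nm spot fluorescence with signal to noise across triplicate slides; reference of the scale not given here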
[3] = probe aCHRDL2 binding to arrayed compounds – biochemical, biotinylated probe, 635/667 nm fluorescence, primary screen (AID 1100); conditions: small-molecule microarray, higher = more signal
[4] = change in splice reporter luminescence, either direction, cell-based, HEK293, spliceosome inhibition project, primary screen (AID 1101); conditions: HEK293 splicing luciferase reporter, 24 h, higher = more signal, called active from +8 up or from −8 down;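 further: HEK293 cells carrying a splicing-competent luciferase reporter gene; test concentration not given here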
[5] = biological target: Fibroblast growth factor 10 (Homo sapiens) (UniProt O15520); experiment: compounds binding fibroblast growth factor 10 – biochemical, small-molecule microarray, 635 nm fluorescence, primary screen (AID 1102); conditions: FGF10 binding, fluorescence 635 nm, higher = more signal
[6] = test system: glycogen synthase kinase-3 (GSK3A per assay name; protocol says GSK3B); experiment: compounds binding glycogen synthase kinase-3 – biochemical, small-molecule microarray, 635 nm fluorescence, GSK3A, primary screen (AID 1103); conditions: fluorescence 635 nm, higher = more signal; further: the record names both GSK3A and GSK3B
[7] = biological target: Epidermal growth factor receptor (Homo sapiens) (UniProt P00533); experiment: compounds binding epidermal growth factor receptor – biochemical, small-molecule microarray, 635 nm fluorescence, primary screen (AID 1104); conditions: EGFR binding, higher = more signal;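 further: score merges 667 nm emission intensity with spot signal to noise over triplicate slides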
[8] = biological target: Follistatin-related protein 3 (Homo sapiens) (UniProt O95633); experiment: compounds binding follistatin-related protein 3 – biochemical, small-molecule microarray, 635 nm fluorescence, primary screen (AID 1105); conditions: FSTL3 binding, higher = more signal;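 further: score merges emission near 667 nm and signal to noise per printed spot across three slides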
[9] = biological target: Dickkopf-related protein 1 (Homo sapiens) (UniProt O94907); experiment: small molecules binding DKK1 protein – biochemical, small-molecule microarray, 635 nm fluorescence scan, primary screen (AID 1106); conditions: higher = more signal;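 further: score merges emission near 667 nm with signal to noise over three replicate slides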
[10] = test system: Inhibin beta A chain (activin A); experiment: small molecules binding activin A – biochemical, small-molecule microarray, 635 nm fluorescence scan, primary screen (AID 1107); conditions: INHBA, higher = more signal;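 further: mouse activin A protein probed at 4.33 µg/mL on printed slides; score merges bound-protein fluorescence near 667 nm with spot signal-to-noise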

Follistatin-related protein 3 (Homo sapiens), sequence (O95633 whole entry, looked up): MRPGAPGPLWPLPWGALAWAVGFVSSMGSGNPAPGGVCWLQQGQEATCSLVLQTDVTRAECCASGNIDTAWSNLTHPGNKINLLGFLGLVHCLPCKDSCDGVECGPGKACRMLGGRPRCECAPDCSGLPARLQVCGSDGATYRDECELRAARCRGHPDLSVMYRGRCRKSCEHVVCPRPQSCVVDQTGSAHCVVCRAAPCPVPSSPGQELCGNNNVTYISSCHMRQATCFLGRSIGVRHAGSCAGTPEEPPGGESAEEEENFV
Dickkopf-related protein 1 (Homo sapiens), sequence (O94907 whole entry, looked up): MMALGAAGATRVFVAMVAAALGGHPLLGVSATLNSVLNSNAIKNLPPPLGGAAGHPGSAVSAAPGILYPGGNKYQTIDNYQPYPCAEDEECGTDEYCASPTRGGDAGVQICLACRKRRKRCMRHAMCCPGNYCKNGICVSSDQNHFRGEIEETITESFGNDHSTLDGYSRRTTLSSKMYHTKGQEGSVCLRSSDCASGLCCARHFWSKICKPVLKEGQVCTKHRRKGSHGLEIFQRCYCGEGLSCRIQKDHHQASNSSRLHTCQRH
Fibroblast growth factor 10 (Homo sapiens), sequence (O15520 whole entry, looked up): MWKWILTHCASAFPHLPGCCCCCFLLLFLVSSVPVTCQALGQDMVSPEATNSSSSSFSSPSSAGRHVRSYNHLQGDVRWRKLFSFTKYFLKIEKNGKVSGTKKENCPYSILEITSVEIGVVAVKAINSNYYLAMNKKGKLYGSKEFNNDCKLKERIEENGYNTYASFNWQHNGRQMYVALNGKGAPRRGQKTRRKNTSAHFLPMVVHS
Epidermal growth factor receptor (Homo sapiens), sequence (P00533 whole entry, looked up): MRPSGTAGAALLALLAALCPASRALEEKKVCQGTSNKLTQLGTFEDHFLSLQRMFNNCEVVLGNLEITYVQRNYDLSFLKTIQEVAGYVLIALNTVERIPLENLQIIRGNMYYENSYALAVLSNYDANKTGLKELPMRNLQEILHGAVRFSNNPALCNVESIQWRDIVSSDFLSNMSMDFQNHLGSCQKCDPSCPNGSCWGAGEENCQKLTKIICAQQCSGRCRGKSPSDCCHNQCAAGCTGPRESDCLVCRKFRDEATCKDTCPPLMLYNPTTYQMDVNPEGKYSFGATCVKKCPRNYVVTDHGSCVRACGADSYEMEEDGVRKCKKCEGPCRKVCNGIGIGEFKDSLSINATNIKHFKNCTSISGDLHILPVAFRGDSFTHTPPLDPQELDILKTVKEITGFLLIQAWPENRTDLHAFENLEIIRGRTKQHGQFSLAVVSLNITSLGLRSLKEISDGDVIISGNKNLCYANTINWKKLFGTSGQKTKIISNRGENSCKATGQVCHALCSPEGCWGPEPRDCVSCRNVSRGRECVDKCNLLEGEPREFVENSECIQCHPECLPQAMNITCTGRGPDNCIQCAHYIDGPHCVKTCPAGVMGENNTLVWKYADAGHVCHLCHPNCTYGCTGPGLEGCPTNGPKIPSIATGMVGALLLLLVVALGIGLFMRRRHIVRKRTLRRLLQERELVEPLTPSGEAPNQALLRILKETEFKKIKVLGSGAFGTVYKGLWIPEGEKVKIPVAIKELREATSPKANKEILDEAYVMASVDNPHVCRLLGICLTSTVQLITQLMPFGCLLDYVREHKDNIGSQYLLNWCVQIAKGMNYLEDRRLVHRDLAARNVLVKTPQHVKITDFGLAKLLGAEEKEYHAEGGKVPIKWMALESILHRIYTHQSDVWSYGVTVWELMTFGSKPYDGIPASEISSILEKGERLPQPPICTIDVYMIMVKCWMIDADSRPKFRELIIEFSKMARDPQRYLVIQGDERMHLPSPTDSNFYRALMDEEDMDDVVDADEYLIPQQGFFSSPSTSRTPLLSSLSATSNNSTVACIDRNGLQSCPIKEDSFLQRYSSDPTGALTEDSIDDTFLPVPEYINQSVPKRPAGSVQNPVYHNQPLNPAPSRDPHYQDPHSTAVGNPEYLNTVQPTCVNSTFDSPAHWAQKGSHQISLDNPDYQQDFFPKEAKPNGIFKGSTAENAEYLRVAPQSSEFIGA

Structure (SMILES) | composite z-score [1] | composite z-score [2] | composite z-score [3] | z-score [4] | composite z-score [5] | composite z-score [6] | composite z-score [7] | composite z-score [8] | composite z-score [9] | composite z-score [10]
O=C1NC(=O)C2C1C=CC(C(O)c1ccc3c(c1)OCO3)N2Nc1ccc(Cl)cc1Cl (stereo not given) | 0.981 | 0.849 | 1.06 | 0.889 (inactive) | 0.553 | -0.334 | 0.205 | 0.304 | -0.278 | 1.19
CCCC=C(CCC)[C@@H](NS(=O)(=O)CC)c1ccccc1 | 0.903 | 0.303 | 0.726 | -3.42 (inactive) | 0.601 | 1.12 | 0.167 | 0.388 | -0.328 | 0.147
C=C[C@@H](O)[C@H]1CC(c2ccccc2)=NO1 | 1.46 | -0.187 | 0.0537 | 0.147 (inactive) | 0.0244 | -0.408 | 0.449 | 0.046 | 0.271 | 0.614
CCN(CC)c1ccc(N2CC=CC34O[C@@H]5/C=C\CCCOC(=O)C5[C@H]3C(=O)N(CCCCCCO)[C@@H]4C2=O)cc1 (stereo not given in full) | 1.96 | -0.202 | 0.733 | -1.13 (inactive) | -0.983 | -0.521 | -1.4 | -0.76 | -1.82 | 0.751
COc1ccc(C#Cc2ccc3c(c2)[C@]2(C(=O)N3)[C@H](C(N)=O)[C@H]3C(=O)O[C@H](c4ccccc4)[C@H](c4ccccc4)N3[C@@H]2c2ccc(O)cc2)cc1 | 0.818 | 0.153 | 0.411 | 10.5 (active) | 0.904 | 0.491 | 0.248 | 0.313 | 0.0346 | -0.116
CC(C)C[C@H]1NC(=O)[C@H](C)NC(=O)[C@@]23C(=O)N[C@@H](Cc4ccccc4)C2[C@H](C)[C@@]2(C)O[C@H]2C3/C=C/C/C=C\CNC1=O (stereo not given in full) | 0.0682 | -0.597 | -0.376 | 0.271 (inactive) | -0.148 | -0.294 | -0.0275 | 0.461 | 0.29 | 1.55
COCCOC(=O)N1C(=O)[C@@]2(c3cc(C#CCNC(N)=O)ccc31)[C@H](C(=O)N1CCCCCCC1)[C@H]1C(=O)O[C@H](c3ccccc3)[C@H](c3ccccc3)N1[C@@H]2c1ccc(OCCO)cc1 | 0.918 | 0.774 | 0.989 | 0.524 (inactive) | 0.544 | 0.211 | 0.588 | 0.762 | 0.0313 | 0.999
COC(=O)c1ccc(OC)c(/C=C\CC(CCc2ccccc2)OC(C)=O)c1 (stereo not given) | -0.388 | -0.493 | -0.101 | -0.101 (inactive) | -0.614 | -0.0629 | -0.309 | 0.21 | 0.239 | 1.53
COc1ccc([Si](C)(C)[C@@H]2[C@@H](CCO)O[C@]3(C(=O)N(Cc4cccc(N5C(=O)COc6ccccc65)c4)c4ccccc43)[C@H]2C)cc1 | 1.35 | 0.0985 | 0.298 | -1.54 (inactive) | 0.247 | -0.233 | -0.0851 | -0.225 | -0.466 | -0.496
C=C(COC)C(=O)CC[C@H](OC(=O)c1ccccc1-c1ccccc1C(=O)O)c1ccc(CO)o1 | 0.806 | -0.416 | -0.479 | -0.0254 (inactive) | 1.43 | 0.645 | -0.358 | 0.451 | 0.532 | 1.19
C=CC[C@@]1(C(=O)NCCN2CCOCC2)N=C(c2ccc(OCCCO)cc2)O[C@@H]1c1ccccc1 | 1.28 | 0.449 | 0.853 | -0.161 (inactive) | 1.5 | 1.29 | 0.802 | 1.22 | 0.785 | 0.726
C=CCOC(=O)[C@@H]1[C@H]2C(=O)O[C@H](c3ccccc3)[C@H](c3ccccc3)N2[C@H](c2ccc(OCCOC(=O)[C@@H]3C[C@@H]4C(=O)N5CCC[C@H]5C(=O)N4[C@@H]3c3cccc(OCCO)c3)cc2)[C@@]12C(=O)Nc1ccc(I)cc12 | 1.04 | -0.297 | -0.121 | -0.64 (inactive) | 1.18 | 1.12 | 0.754 | 1.11 | 1.1 | 0.607
C[C@H]1ON(c2ccccc2)[C@@H](c2ccccc2)[C@@H]1C(=O)N1C(=O)OC[C@@H]1c1ccccc1 | 0.0672 | -0.138 | -0.351 | 0.216 (inactive) | 0.675 | 0.363 | 0.356 | 0.699 | 0.289 | 0.631
O=C1CSC(c2cccc([N+](=O)[O-])c2)N1c1ccccc1 (stereo not given) | -0.125 | 0.136 | -0.342 | 0.187 (inactive) | 0.523 | 0.401 | 0.354 | 0.404 | 0.661 | 0.154
CC(C)CNC(=O)[C@@]1(C)c2ccccc2C(=O)N(Cc2ccccc2)[C@H]1c1ccc(CO)cc1 | 0.651 | 0.569 | 1.19 | 0.622 (inactive) | -1.21 | -1.01 | -1.56 | -2.11 | -1.88 | -1.02
C=CCNC(=O)[C@H]1[C@@H]2C(=O)O[C@@H](c3ccccc3)[C@@H](c3ccccc3)N2[C@@H](c2ccc(OCCO)cc2)[C@]12C(=O)N(C(=O)OCCOC)c1ccc(C#CC3=CCCCC3)cc12 | 1.39 | 0.0825 | -0.0093 | -1.98 (inactive) | 1.17 | 1.31 | 0.475 | 1.11 | 0.522 | 0.373
